The list is not random: actives were taken first. Their share in the collection is about 2.2%.
Shn3 3UTR inh: inhibitors of Schnurri-3 3'UTR reporter in osteoblasts; AID 588674; 360,000 compounds, 0.52% hits; Clone20 osteoblast Shn3 3'UTR firefly luciferase, 24 h; inhibition, % at 12.5 µM;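 active means mean inhibition of at least 75% with every replicate also reaching 75%; inconclusive means mean inhibition at least 75% but some replicate below; inactive means mean inhibition below 75%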
CSC inhib: blocks cancer stem cells; cancer stem cell-like cells viability, luminescence; inhibition, % at 7.5 µM; 300,000 compounds, 1.1% hits; AID 2717; in the data active means inhibition above about 75%; inconclusive means no clear call, values can overlap the other calls; tested in HMLE shEcad cells
Beta apoptosis: beta cell apoptosis inhibition; AID 435005; 300,000 compounds, 0.8% hits; INS-1E cytokine-induced death, ATP luminescence, 48 h; percent of positive-control rescue, neutral wells zero; protection from apoptosis, % (concentration not given with the values);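 active means Every replicate reaches about 75%, or at least half do and their mean reaches it too, limit read from the data; inconclusive means At least half of replicates reach the limit but their mean does not; inactive means Under half of replicates reach the limit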;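 further: higher means more ATP so stronger rescue from cytokine killing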
Calb FLC: affects C. albicans growth with fluconazole | C. albicans CaCi-2 (fluconazole-resistant clinical isolate) + fluconazole, Alamar Blue growth, 48 h | AID 1979 | 300,000 compounds, 0.57% hits | growth inhibition, % (test concentration not listed);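 active means growth inhibition above about 58% in most replicates, limit read from the data, passing the limit was not always enough; inconclusive means exactly half the replicates above a set limit; inactive means most replicates below a set limit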;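 further: all wells also contain fluconazole at 8 µg/ml as a sub-toxic cotreatment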
PfHsp90 yeast 2: reduces growth (ATP signal) of yeast expressing P. falciparum Hsp90 | S. cerevisiae expressing PfHsp90, BacTiter-Glo ATP, 48 h; yeast lacking PDR1 and PDR3 efflux regulators | inhibition, % at 9.4 µM | 310,000 compounds, 0.32% hits;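 active means every replicate shows inhibition above about 80%, whatever the replicate mean, limit read from the data; inconclusive means mean inhibition reaches the set limit but some replicate falls short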
Of the large screens only hits and unclear results are named; the others gave an inactive call; ! = not confirmed by another sample.

CC(C)(C)C1c2[nH]c3ccccc3c2CCN1Cc1cccc(OCCO)c1 (stereo not given)	none (no result: Beta apoptosis)
O=C(CCOc1ccccc1)N1CCN(c2ccc(O)cc2)CC1	CSC inhib 82.0
O=C1CS(=O)(=O)N(Cc2cccc(F)c2)c2ccc(Br)cc21	none (no result: Calb FLC)
COc1ccc(-n2nc(C(=O)NCC(=O)N3CCCC3)c3ccccc3c2=O)c(OC)c1	none
O=C(CC12CC3CC(CC(C3)C1)C2)NC(=S)Nc1ccc(CN2CCOCC2)cc1	none
COc1ccc(-c2csc(NC(=S)NC(=O)c3ccco3)n2)cc1Br	none
Cc1ccc(/C=C/C(=O)c2ccc([N+](=O)[O-])o2)cc1	Beta apoptosis 109 (no result: Shn3 3UTR inh, PfHsp90 yeast 2)
CCCCCCCCCCCCCCCC(=O)OC(CC(=O)O)C[N+](C)(C)C (stereo not given)	PfHsp90 yeast 2 108.8 (no result: CSC inhib, Beta apoptosis, Calb FLC)
Cc1[nH]oc(=O)c1N=Nc1c(Cl)cccc1Cl	PfHsp90 yeast 2 105.7
CCOC(=O)c1cc2c(=O)n3ccccc3nc2n(CCOC)c1=NC(=O)C(C)(C)C	none
O=C1C(NS(=O)(=O)c2ccc(Br)cc2)=C(N2CCCCC2)C(=O)c2ccccc21	none
Cn1c(=O)c2cc(NC(=O)NCc3ccc(F)cc3)ccc2n1C	none (no result: CSC inhib, Beta apoptosis, Calb FLC, PfHsp90 yeast 2)
O=C(NNc1cc(Cl)cc(Cl)c1)C1CCC1	none
COc1ccccc1C1=NOC(COc2ccc3c(C)cc(=O)oc3c2)C1 (stereo not given)	CSC inhib 79 (no result: Shn3 3UTR inh)
O=C(C1CCN(S(=O)(=O)c2cccc3cccnc23)CC1)N1CCCCC1	none
CNc1nc(N)c([N+](=O)[O-])c(Nc2cccc(F)c2)n1	Beta apoptosis 94.2
COc1cccc(N2CCN(Cc3nc4scc(-c5ccccc5)c4c(=O)[nH]3)CC2)c1	CSC inhib 82
O=C(CSc1ccccn1)N1CCNC1=O	none (no result: Calb FLC)
COC(=O)C1=C(C)N(CC2CC2)C(=NCc2cccc(C(F)(F)F)c2)N[C@H]1c1ccccc1	none (no result: Calb FLC)
Cc1cccc(C(=O)N[C@H](C(=O)Nc2ncc(C)s2)C(C)C)c1	CSC inhib 79, Beta apoptosis 76
Cc1ccc(OCCN2CCN(c3nc(NCc4ccco4)c4ccccc4n3)CC2)cc1	CSC inhib 111.5
Cn1cc(CNCc2ccc(OC(F)(F)F)cc2)c(-c2ccc3c(c2)OCCO3)n1	Beta apoptosis 142 (no result: Shn3 3UTR inh)
O=C(O)c1ccc(N/N=C/c2ccc(-c3ccccc3)cc2)cc1	PfHsp90 yeast 2 97.6 (no result: CSC inhib, Beta apoptosis)
CC(=O)N1CCOc2ccc(S(=O)(=O)NC[C@H]3O[C@@H](n4ccc(=O)[nH]c4=O)[C@H](O)[C@@H]3O)cc21	none (no result: CSC inhib, Beta apoptosis, Calb FLC)
COc1ccc(-n2c(C)cc(C(=O)CCl)c2C)cc1	CSC inhib 95
Cc1ccc(N2C(=O)NC3(CCCCC3)C2=O)cc1	none
CCOC(=O)COc1ccc2ccccc2c1/C=C/[N+](=O)[O-]	Shn3 3UTR inh 95, Beta apoptosis 106, PfHsp90 yeast 2 104
CCC(Oc1ccccc1)C(=O)Nc1nnc(C)s1 (stereo not given)	Calb FLC inconclusive (no result: CSC inhib)
C=CCc1c(NCCO)nc(C)[nH]c1=O	none
O=c1[nH]c(-c2ccccn2)nc2ccccc12	none
CCOC(=O)C1(Cc2ccccc2)CCCN(C(=O)COc2ccccc2OC)C1 (stereo not given)	none (no result: CSC inhib, Beta apoptosis, Calb FLC, PfHsp90 yeast 2)
CCc1ccc(NC(=O)CNC(=O)[C@@H]2Cc3ccccc3CN2C(=O)OC(C)(C)C)cc1	none
O=[N+]([O-])c1ccc(Oc2ccc(S(=O)(=O)N3CCOCC3)cn2)cc1	none (no result: Beta apoptosis)
Cc1ccc(-c2[nH]c3cc(C(N)=O)ccc3c(=O)c2O)cc1	none (no result: CSC inhib)
N=C(N)c1ccc(Cl)cc1	none
COc1ccc(C)cc1Nc1n[n+](C)c(-c2c3ccccc3cc3ccccc23)s1	none
CCCC(=O)NC(c1ccc2c(c1)OCO2)c1cc(Cl)c2cccnc2c1O (stereo not given)	Shn3 3UTR inh 87.4, CSC inhib 113.2, Beta apoptosis 85.1, PfHsp90 yeast 2 98.7
NC(=O)C1CCCN(C(=O)CN2C(=O)NC(c3ccccc3)(c3ccccc3)C2=O)C1 (stereo not given)	none (no result: CSC inhib, Beta apoptosis, Calb FLC)
COc1ccc(N=N/C(=C\O)C(=O)c2cccs2)cc1	CSC inhib 88 (no result: Beta apoptosis)
CCN(C(=O)COC(=O)/C(=C/c1ccccc1)NC(C)=O)c1c(N)n(Cc2ccccc2)c(=O)[nH]c1=O	none (no result: CSC inhib, Beta apoptosis, Calb FLC)
O=C1NN(c2ccc(Cl)c(Cl)c2)C(=O)/C1=C/c1ccc(-c2ccccc2C(=O)O)o1	Calb FLC 81
N#C/C(=C\c1ccc(O)c(O)c1)C(=O)Nc1cccc2ncccc12	Calb FLC 97
CCCCCc1ccc(OCCCC[n+]2ccc(C)cc2)c(CCCCC)c1	Beta apoptosis 111, Calb FLC 98
COc1ccc(Cn2c(O)c(/C=N/NC(=O)c3cccnc3)c3ccccc3c2=O)cc1	Calb FLC 103 (no result: CSC inhib, Beta apoptosis)
Cc1ccc(NC2=C(N3CCCCC3)C(=O)c3ccccc3C2=O)cc1	Beta apoptosis 76
c1ccc(SCCOCCn2cncn2)cc1	none
CC(=O)c1ccc(NC(=O)C(C)OC(=O)/C=C/c2ccco2)cc1 (stereo not given)	Shn3 3UTR inh 88.3 (no result: CSC inhib, Calb FLC)
COCC(C)N1CCC(n2nccc2NC(=O)CCCc2ccccc2)CC1 (stereo not given)	none
O=C(CCCCCN1C(=O)[C@@H]2Cc3ccccc3CN2C1=O)NCCc1ccccc1	none
CCN(CC(=O)Nc1ccc2c(c1)OCCO2)C(=O)/C=C/c1cccc(C(F)(F)F)c1	none (no result: Calb FLC)
COC(=O)c1cccc(CN2C(=O)C(C)Sc3ccc(C(C)=O)cc32)c1 (stereo not given)	none (no result: CSC inhib, Beta apoptosis, Calb FLC, PfHsp90 yeast 2)
COc1ccc(C2=CSC3=NNC4(CCCCC4)NN23)cc1	Calb FLC 112
COc1cccc(Cn2c(NCc3ccco3)nc3c2c(=O)n(C)c(=O)n3C)c1	Beta apoptosis 94.5 (no result: Shn3 3UTR inh, PfHsp90 yeast 2)
C/C(=N/NC(=O)c1cccs1)c1c(C)[nH]n(-c2nc3ccccc3s2)c1=O	Beta apoptosis 79.5, Calb FLC inconclusive
CC(/C=N/NC(=O)c1nnn(-c2nonc2N)c1CN1CCCCC1)c1ccccc1 (stereo not given)	none
O=C(CC1OC(=O)c2ccccc21)Nc1cc(S(=O)(=O)N2CCOCC2)ccc1OCC(F)(F)F (stereo not given)	none (no result: Beta apoptosis)
CC(=O)Nc1sc2c(c1-c1nc3ccccc3s1)CCN(C(C)C)C2	Beta apoptosis 100.2 (no result: Calb FLC)
Clc1ccccc1Nc1nnc(-c2ccncc2)s1	Beta apoptosis 75.4
COCCCNc1oc(/C=C/c2ccccc2)nc1C#N	none
Cc1ccc(C2=CC(c3ccc(N(C)C)cc3)n3nnnc3N2)cc1 (stereo not given)	Beta apoptosis 108.3
CC(C)NC(=O)N(C)C[C@H]1Oc2ccc(NC(=O)Nc3ccccc3)cc2C(=O)N([C@@H](C)CO)C[C@@H]1C	none (no result: Calb FLC)
Nc1nc2ccccc2n1/N=C/c1cccnc1	none (no result: CSC inhib)
CC(=O)NC(c1ccc2ccccc2c1)c1ccc2cccnc2c1O (stereo not given)	Shn3 3UTR inh 85, CSC inhib 102, PfHsp90 yeast 2 108 (no result: Beta apoptosis)
CCOC(=O)c1ccc(N[C@@H]2CCN3C(=O)c4ccccc4[C@@H]3C[C@H]2O)cc1	none (no result: CSC inhib, Beta apoptosis, Calb FLC)
COc1cccc(/C=N/Nc2ncnc3scc(-c4ccccc4)c23)c1O	Shn3 3UTR inh 85, CSC inhib 111, Beta apoptosis 103, Calb FLC 109, PfHsp90 yeast 2 100
CCCCCc1cc(=O)oc2c(C(CCN3CCCCC3)c3cc(OC)c(OC)c(OC)c3)c(OC)cc(OC)c12 (stereo not given)	CSC inhib 78.8
CCCCN(CC(=O)NCCOC)C(=O)Cn1nnc2ccccc21	none
O=C(Nc1nnc(-c2ccncc2)o1)c1ccc2ccccc2c1	Calb FLC 90.1 (no result: Beta apoptosis)

Screens as filed in PubChem BioAssay.
